# Rows were chosen to be rich in hits. Some 0.85% of all compounds tested hit in one or more screens of this group.
# APE1 inh: inhibitors of human APE1 endonuclease | P27695 | 350,000 compounds, 0.35% hits | AID 2517 | Potency, µM (doses to about 65.8 µM), inactives show at the top dose activity change, negative = inhibition, hits mostly inhibitors | recombinant APE1, TAMRA/BHQ-2 abasic DNA cleavage fluorescence;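 note: plate controls were vehicle for no effect and reference inhibitor for full effect; nearly all actives have a fitted effect of over 55% in size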
#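 APE1 at 0.75 nM final was preincubated with compound 15 min at room temperature, then 50 nM double-stranded THF abasic-site substrate (5'-TAMRA/3'-BHQ-2) was added. Fluorescence (ex 525/em 598 nm) was read kinetically; third-minus-first read gave activity.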
# BLM inh: Bloom syndrome helicase (human) inhibition | AID 2528 | 350,000 compounds, 0.2% hits | P54132 | Potency, µM (series often up to 56.1 µM), for the others: at the top dose activity change, negative = inhibition, most hits filed as inhibitors | recombinant BLM DNA unwinding, fluorescence dequenching;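 note: plate controls were vehicle for no effect and no enzyme for full effect; nearly all actives have a fitted effect of over 35% in size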
# GLS inh: blocks human kidney-isoform glutaminase activity; Potency, µM (doses to about 45.5 µM), inactives show top-dose activity change, negative = inhibition, actives largely listed as inhibitors; 410,000 compounds, 0.21% hits; O94925; AID 624170; GLS enzymatic activity, qHTS titration
#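 Human kidney-isoform GLS in 45 mM KH2PO4 pH 8.2, 0.02% Tween-20, with compound, started with 1mM L-Glutamine (added stock). Glutamate oxidase/HRP/Amplex red coupled fluorescence read at start and after 30 min at RT.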
# Tb PGK inh: blocks T. brucei phosphoglycerate kinase; P07378; PGK/GAPDH coupled, Kinase-Glo luminescence, 60 min; Potency, µM (top dose mostly 57.5 µM), for the others: at the highest dose activity change, negative = inhibition, hits mostly inhibitors; 380,000 compounds, 0.043% hits; note: nearly all actives have a fitted effect of over 60% in size
#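 Luminescent ATP detection (Kinase-Glo Plus) follows a 60-minute room-temperature incubation, with wells lacking PGK as controls. Buffer: 100 mM TEA (pH 7.6), 5 mM MgCl2, 0.01% Tween-20. Coupling enzyme GAPDH (100 nM final) supplies unstable 1,3-BPG in-well.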
# RECQ1 inh: RECQ1 (human) helicase inhibition; RECQ1 DNA unwinding, red fluorescence kinetic read; P46063; 240,000 compounds, 0.54% hits; Potency, µM (titrated, usually from 57.3 µM), for inactives: top-dose activity, negative = inhibition, usual class: inhibitors;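 note: plate controls were vehicle for no effect and no enzyme for full effect; nearly all actives have a fitted effect of over 30% in size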
# Target sequence (P46063 whole entry, looked up): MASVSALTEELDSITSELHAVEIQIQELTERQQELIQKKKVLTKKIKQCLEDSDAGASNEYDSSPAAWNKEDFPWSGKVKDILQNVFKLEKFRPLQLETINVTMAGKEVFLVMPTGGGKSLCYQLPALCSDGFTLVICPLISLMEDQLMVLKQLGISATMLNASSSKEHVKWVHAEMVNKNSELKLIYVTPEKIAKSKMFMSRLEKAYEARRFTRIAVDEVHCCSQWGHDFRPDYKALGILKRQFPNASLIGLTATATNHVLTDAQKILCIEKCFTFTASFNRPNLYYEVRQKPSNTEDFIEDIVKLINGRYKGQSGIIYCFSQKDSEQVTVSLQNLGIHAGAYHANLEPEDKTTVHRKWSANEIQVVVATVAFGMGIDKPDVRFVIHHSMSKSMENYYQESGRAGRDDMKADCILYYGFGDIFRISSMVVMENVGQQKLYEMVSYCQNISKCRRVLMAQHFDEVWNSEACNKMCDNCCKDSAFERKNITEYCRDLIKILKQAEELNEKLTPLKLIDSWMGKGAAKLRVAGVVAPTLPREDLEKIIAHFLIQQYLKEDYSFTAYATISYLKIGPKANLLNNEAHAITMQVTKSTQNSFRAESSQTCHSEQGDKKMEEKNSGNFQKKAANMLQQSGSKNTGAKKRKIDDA
#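 50 nM RECQ1T1 preincubated 15 min with compound in Tris pH 8.0 buffer with MgCl2, DTT, Tween-20 and 2.5 ug/ml poly(dI-dC); started with 200 nM TAMRA/BHQ-2 forked duplex and 2 mM ATP. Unwinding read as fluorescence (525/598 nm), two reads 2 h apart.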
# TDP1 block: inhibitors of human tyrosyl-DNA phosphodiesterase TDP1 | 350,000 compounds, 0.28% hits | recombinant TDP1, AlphaScreen DNA substrate cleavage | Potency, µM (highest dose often 130 µM), for inactives: at the top dose activity change, negative = inhibition, usual class: inhibitors; note: nearly all actives have a fitted effect of over 40% in size
#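 E. coli-derived human Tdp1, 1 nM final. Cpd preinc 15 min RT; substrate 15 nM final, 5 min RT; AS bead mix 10 ug/ml final, 10 min RT. Signal loss = tyrosine-FITC cleavage. No-enzyme wells = max signal.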
# * marks the source's active call; other numbers are inactive results; i = inactive; u = inconclusive; x = not tested or not shown; [ ] = another dose, or the depositor's remark. Calls come from the whole dose curve; as a rule, active = well fitted curve in the direction sought with a large enough effect; inconclusive = small, poorly fitted or top-dose-only effect, or another doubt; inactive = no such curve, though single readings can be large; an effect the other way counts as inactive or inconclusive. Unless noted, % is set by controls: 0 for no effect and ±100 for the full control effect; potency is the fitted concentration of half-maximal effect.
SMILES,APE1 inh,BLM inh,GLS inh,Tb PGK inh,RECQ1 inh,TDP1 block
COc1cc(OC)c2c(-c3ccccc3)cc(=O)oc2c1C(CC(=O)N1CCOCC1)c1ccc2c(c1)OCO2 (configuration not stated),u,-9%,-5%,0%,u,9%
O=c1c2cc(F)ccc2sn1-c1ccccc1,39%,x,7.1µM*,1%,x,1%
C=C(CCC12O[C@H](C(=O)O)[C@@](O)(C(=O)O)[C@](C(=O)O)(O1)[C@H](OC(=O)/C=C/[C@@H](C)C[C@@H](C)CC)[C@H]2O)[C@@H](OC(C)=O)[C@H](C)Cc1ccccc1,-6%,22µM*,x,x,i,6%
Nc1nnc(-c2ccc3ccccc3c2)o1,1%,x,x,x,x,x
CCCC[C@@H](CC)COC(=O)C[C@H](C(=O)OC[C@H](CC)CCCC)S(=O)(=O)O,x,x,-8%,x,x,x
O=C1/C(=C/c2ccc(O)c(O)c2)SC(=S)N1Nc1ccccc1,70%,u,46%,-11%,14µM*,8%
O=C(O)c1cc(S(=O)(=O)N2CCN(S(=O)(=O)c3ccc4ccccc4c3)CC2)ccc1Br,-15%,x,-15%,-14%,x,35µM*
CC(=O)[C@@H]1[C@H]2[C@H](C(=O)[C@H]3OC[C@@H]2O3)[C@H]2C=Cc3ccccc3N21,-6%,-16%,x,x,32µM*,x
CC(=O)N1c2ccc(S(=O)(=O)Nc3ccc(C)c(C)c3)cc2CC1C (configuration not stated),x,x,x,x,x,2%
Cc1c(Br)c(=O)oc2c(Br)c(O)ccc12,u,9%,9%,-5%,2%,-3%
O=C1c2ccccc2C(=O)N1c1cccc(=O)[nH]1,x,x,x,x,x,2%
COc1ccc(C(=O)O)cc1COc1ccc(NC(C)=O)cc1,x,x,x,x,x,-7%
Cc1ccc(S(=O)(=O)NCC(=O)N(CC(=O)NCC2CCCO2)Cc2ccccc2)cc1 (configuration not stated),-2%,-1%,1%,0%,i,7%
O=C(Nc1nc2ccccc2[nH]1)c1ccccc1F,-4%,-1%,-5%,8.9µM*,1%,5%
CCOC(=O)c1sc(NC(=O)C2C3C=CC(C3)C2C(=O)O)nc1C (configuration not stated),u,-3%,3%,-12%,0%,79µM*
COc1ccc(-c2no[n+]([O-])c2C#N)cc1,1%,x,x,x,x,x
CC(NC(CCc1ccccc1)C(=O)O)C(=O)N1CCCC1C(=O)O (configuration not stated),x,x,-4%,x,x,x
O=C(Nc1ccccc1)Nc1ncc([N+](=O)[O-])s1,-6%,-8%,9%,-5%,-6%,8%
CCCCCCCCCCCCCCOc1ccc(C(=O)O)o1,25µM*,-24%,x,x,-5%,40µM*
O=C(O)C1Sc2[nH]c(=O)sc2C2c3cc(Br)ccc3OC(=O)C12 (configuration not stated),0%,-1%,10µM*,6%,9%,3%
CC(C)(C)OC(=O)Cc1nnc(C(C(=O)OCc2ccccc2)c2ccccc2)s1 (configuration not stated),x,x,x,x,x,-5%
O=C(Cn1sc2ccccc2c1=O)Nc1ccc(Cl)cc1,x,x,7.1µM*,1%,x,x
O=C1C=C(N2CCOCC2)c2ccccc2C1=O,14%,8.9µM*,3%,-22%,x,x
O=C(O)c1ccc2cc(-c3ccc(O)c(C45CC6CC(CC(C6)C4)C5)c3)ccc2c1,1%,-25%,x,x,i,13%
Cc1oc2ncn(C)c(=O)c2c1C(=O)NC(C)c1ccccc1 (configuration not stated),x,2%,11µM*,i,x,3%
N=C1CCC(=N)c2c1c(O)c1ccccc1c2O,u,32µM*,u,-25%,u,5%
COc1cccc(-c2csc(N3CCC(C(N)=O)CC3)n2)c1,19%,x,x,x,x,x
